# SMN2 splice up: enhancers of SMN2 splice variant expression; Potency, µM (top dose mostly 46.1 µM), inactives show at the top dose activity change, positive = activation, usual class: activators; AID 1458; HEK293 SMN2-luciferase splicing reporter, luminescence, 30-36 h; 210,000 tested, 2.8% active; also: % of control where 0% means no effect; nearly all actives have a fitted effect of over 55% in size
#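 HEK293 cells carry an SMN2 minigene-luciferase reporter in which exon 7 inclusion puts luciferase in frame. Cells were seeded at 2000 cells/well, attached for 10-12 hours, then exposed to compounds for 30-36 hours at 37C before ONE-Glo luminescence.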
# KinaseGlo FLuc: counter-screen: inhibitors of Kinase-Glo firefly luciferase; Q27757; Kinase-Glo luciferase, ATP luminescence, 8 min; Potency, µM (highest dose often 38.3 µM), inactives show at the highest dose activity change, negative = inhibition, hits mostly inhibitors; 200,000 tested, 0.28% active; also: % is scaled to controls: 0 for no effect and ±100 for the full control effect; nearly all actives have a fitted effect of over 60% in size
#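 Substrate mix (final 50 mM imidazole pH 7.2, 50 mM KCl, 7 mM MgCl2, 10 uM ATP, 0.01% Tween 20, 0.05% BSA) plus pin-tool compound, then Kinase-Glo detection mix; 8 min ambient, luminescence read.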
# Rab9 prom act: activates the Rab9 promoter; Huh7 Rab9 promoter-luciferase reporter, luminescence, 24 h; 320,000 tested, 2.8% active; Potency, µM (series often up to 9.22 µM), without a hit: top-dose activation, negative = inhibition, usual class: activators; also: % of control where 0% means no effect; nearly all actives have a fitted effect of over 60% in size
#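 Huh7 cells stably carrying a Rab9 promoter-luciferase reporter, 1500 cells per well in OP-MEM I with 10% FBS, treated with compound 24 hours at 37C. Luciferase activity read by luminescence after 10 minutes with Amplite reagent.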
# NPC1 promoter act: activates the NPC1 promoter | Huh7 NPC1 promoter luciferase reporter, 24 h | Potency, µM (series often up to 9.22 µM), without a hit: at the top dose activation, hits mostly activators | 320,000 tested, 2.4% active | AID 485313; also: % of control where 0% means no effect; nearly all actives have a fitted effect of over 60% in size
#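 Cells: Huh7 expressing luciferase under the NPC1 promoter, 1500/well. Seeded 2 h, compound added, incubated 24 h at 37 °C. Luciferase reagent, 10 min ambient, then luminescence.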
# ELG1 genotox: genotoxicity induction in ELG1-luciferase HEK293T cells; AID 504466; 330,000 tested, 1.3% active; HEK293T ELG1-luciferase reporter, luminescence, 16 h; Potency, µM (series often up to 46 µM), for inactives: at the highest dose activity change, positive = activation, usual class: activators; also: % of control where 0% means no effect; nearly all actives have a fitted effect of over 60% in size
#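 Reporter readout depends on ELG1 protein level, which increases with genetic stress. After 16 hr compound exposure at 37 °C, luciferase activity was quantified using ONE-Glo.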
# FLuc counter: counter-screen for miR-21 project: firefly luciferase inhibitors or activators; P08659; purified FLuc, Km substrates, luminescence inhibition; Potency, µM (series often up to 57.5 µM), inactives show at the highest dose activity change, negative = inhibition, most hits filed as inhibitors; 360,000 tested, 6.9% active; AID 588342;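 also: plate controls were vehicle for no effect and reference inhibitor for full effect; nearly all actives have a fitted effect of over 55% in size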
# Target sequence (P08659 whole entry, looked up): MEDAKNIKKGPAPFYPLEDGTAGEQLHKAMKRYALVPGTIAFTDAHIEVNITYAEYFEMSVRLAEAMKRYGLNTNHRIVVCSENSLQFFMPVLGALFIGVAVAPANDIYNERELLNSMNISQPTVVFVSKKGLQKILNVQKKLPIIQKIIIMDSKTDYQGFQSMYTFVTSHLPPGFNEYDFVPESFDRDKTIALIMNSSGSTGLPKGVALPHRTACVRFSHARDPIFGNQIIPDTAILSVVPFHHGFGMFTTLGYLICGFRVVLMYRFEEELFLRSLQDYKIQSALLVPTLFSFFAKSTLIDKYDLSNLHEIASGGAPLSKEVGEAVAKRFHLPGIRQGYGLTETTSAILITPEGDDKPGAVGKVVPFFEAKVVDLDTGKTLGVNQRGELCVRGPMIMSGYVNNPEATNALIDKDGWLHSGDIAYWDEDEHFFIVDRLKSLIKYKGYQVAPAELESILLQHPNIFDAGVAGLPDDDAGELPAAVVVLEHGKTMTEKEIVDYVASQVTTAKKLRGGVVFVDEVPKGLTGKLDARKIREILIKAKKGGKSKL
#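 Purified P. pyralis luciferase, 10 nM final, with Km-level 10 uM D-luciferin and 10 uM ATP in 50 mM Tris acetate pH 7.5, 10 mM Mg acetate, 0.01% Tween-20, 0.05% BSA; 6-point qHTS titration about 60 µM downward; luminescence read.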
# The depositor's hits bear a star; ? = inconclusive; nt = no result given; [ ] = dose if it differs, or a comment. Hits are enriched below; roughly 7.4% of the tested compounds scored in any of these assays. Calls follow the shape of the dose curve; as a rule, active = well fitted curve in the direction sought with a large enough effect; inconclusive = small, poorly fitted or top-dose-only effect, or another doubt; inactive = no such curve, though single readings can be large; an effect the other way counts as inactive or inconclusive. Potency is read from the fitted curve at half-maximal effect.
SMILES,SMN2 splice up,KinaseGlo FLuc,Rab9 prom act,NPC1 promoter act,ELG1 genotox,FLuc counter
O=C(CN1C(=O)S/C(=C\c2ccccc2)C1=O)Nc1cc([N+](=O)[O-])ccc1O,nt,nt,11%,3%,-1%,13µM*
CCn1cc(S(=O)(=O)c2cccc(C)c2)c(=O)c2cc(F)c(N3CCCC(C)C3)cc21 (stereo not given),nt,nt,nt,nt,nt,-1%
CCN1CCC(N(Cc2ccc3c(c2)OCO3)C(=O)Nc2cc(Cl)ccc2C(=O)OC)CC1,nt,nt,nt,nt,nt,1%
Cc1ccc(C(=O)Nc2ccc(N3CCCC3)cc2)cc1,11µM*,-7%,1.8µM*,?,?,?
COc1cc(SC)ccc1C(=O)Nc1ccc2c(c1)CCC2,nt,nt,4µM*,4µM*,?,2.1µM*
CCOc1ccccc1CNC(=O)c1cc2c(=O)n(Cc3ccco3)ccc2nc1C,nt,nt,nt,nt,nt,3%
O=C1Nc2ccccc2/C1=N/N=C/c1cccc(O)c1,nt,nt,1%,14%,3%,?
COc1cccc(/C=N\NC(=O)c2ccc(C)nc2)c1,nt,nt,13%,23%,11%,19µM*
O=C(/C=C/c1ccc(Cl)cc1Cl)NC(=S)Nc1ccccn1,4%,-3%,0.89µM*,1.1µM*,?,?
CCCc1cc(C(=O)Nc2ccc(C#N)cc2)no1,nt,nt,4%,2%,8%,-19%
CC(C)CNC(=O)c1cccc(NC(=O)CSc2ccc(Cl)cc2)c1,-3%,1%,-1%,-1%,-7%,?
CCOC(=O)c1sc(N/N=C/c2ccccc2)nc1C,13µM*,-3%,1.6µM*,2.8µM*,8.2µM*,2.7µM*
CC/C(=N\Nc1ccc([N+](=O)[O-])cc1[N+](=O)[O-])c1ccc(O)cc1,nt,nt,-2%,0%,-1%,-1%
O=C(CCc1nnc(C2(c3ccc(Cl)cc3)CCC2)o1)N1CCCC1,nt,nt,?,?,?,17µM*
COc1ccc(NS(=O)(=O)c2cccc(NC(=O)COc3ccc(OC)cc3)c2)cc1,nt,nt,-7%,12%,-7%,17µM*
CC(=O)CCC1CC(c2ccc(Cl)cc2)=NO1 (stereo not given),nt,nt,1.4µM*,1.1µM*,?,7.6µM*
COc1cc(N2CCCC2)c(OC)cc1/C=c1/sc2nc3ccccc3n2c1=O,-39%,-14%,?,?,1%,?
CCc1cccc(C)c1NC(=O)CCCn1nc(C)c2sc3ccccc3c2c1=O,nt,nt,nt,nt,nt,-11%
Cn1nc(-c2ccccc2F)c2cc(C(=O)NCc3cccc(Cl)c3)sc21,-29%,nt,nt,nt,nt,-8%
Nc1ncncc1-c1ccc(Cl)cc1,nt,nt,-2%,-1%,-3%,6%
COc1ccc(NC(=O)Cn2cc(C(=O)c3ccccc3OC)c(=O)c3ccc(C)nc32)cc1OC,nt,nt,nt,nt,nt,-9%
CCCCC(NC(=O)Cc1c(C)c2cc3c4c(oc3c(C)c2oc1=O)CCCC4)C(=O)O (stereo not given),nt,nt,-1%,-3%,-1%,?
c1ccc(-c2ccc(SCc3cccnc3)nn2)nc1,?,-6%,?,?,?,?
O=C(CNC(=O)c1ccccc1F)NCCc1ccc(Cl)cc1Cl,nt,nt,-1%,-5%,0%,1%
O=C(Nc1ccccc1)Nc1ccc(-n2ccc(C(F)(F)F)n2)cc1,nt,nt,1.8µM*,2.8µM*,?,4.3µM*
SMILES,SMN2 splice up,KinaseGlo FLuc,Rab9 prom act,NPC1 promoter act,ELG1 genotox,FLuc counter
CCOc1ccc(/C=C2\SC(=S)NC2=O)cc1OC,nt,-1%,0%,5%,12%,12µM*
COc1ccc(/C=C(\CC(=O)O)c2nc3ccccc3o2)cc1,30%,4%,?,2%,16µM*,9.5µM*
Cc1cc(/C=C2/NC(=O)NC2=O)c(C)n1-c1ccc(C#N)cc1,-17%,1%,1%,-3%,2%,0%
COc1cccc(NC(=O)CSc2nccn2Cc2ccc3c(c2)OCO3)c1,nt,nt,nt,nt,nt,-11%
O=C(COc1ccccc1Cl)Nc1cccnc1,nt,-8%,?,?,?,19µM*
CCOC(=O)NC[C@H](Cc1ccc(OCCc2nc(-c3ccccc3)oc2C)cc1)N/C(C)=C\C(=O)c1ccc(C(F)(F)F)cc1,-28%,-2%,nt,nt,nt,nt
CCOc1ccc(N=Nc2c(=O)[nH]n3c(=O)cc(C)[nH]c23)cc1,?,?,2.8µM*,?,?,4.8µM*
COc1cc(NC(=O)C2CCCN(S(=O)(=O)c3ccc4c(c3)oc(=O)n4C)C2)c(C(=O)O)cc1OC (stereo not given),-19%,nt,nt,nt,nt,?
Cc1ccc(OCC(=O)Nc2ccc(F)cc2)c([N+](=O)[O-])n1,13µM*,-3%,3.5µM*,?,?,12µM*
Nc1nc2cc3ccccc3cc2[nH]c1=O,nt,nt,10%,-4%,7%,-10%
CCOc1ccc(NC(=S)N2CCCC2)cc1,nt,nt,1%,-3%,26%,-1%
Cc1c(Cl)cccc1-n1ncc(C(=O)Nc2ccc(Br)cc2F)c1C1CCNCC1,nt,nt,nt,nt,nt,-5%
Cc1cccc(C2C=C(c3ccc(F)cc3)Nc3nc4ccccc4n32)c1 (stereo not given),nt,nt,nt,nt,nt,5.4µM*
O=C(Nc1ccc(F)c(Cl)c1)C1CCN(S(=O)(=O)c2ccc3[nH]c(=O)ccc3c2)CC1,nt,nt,nt,nt,nt,-2%
Cc1cc(/C=C2/SC(=O)NC2=O)c(C)n1-c1ccc(N2CCOCC2)cc1,-25%,0%,-4%,8%,-1%,-6%
CCN1CCN(/C=N/c2nc3c(s2)CCCC3)CC1,-4%,-11%,?,?,0.92µM*,1.3µM*
CCC(C)NC(=O)c1ccc2nc(CCc3ccccc3)oc2c1 (stereo not given),nt,nt,nt,nt,nt,-9%
CC(C)c1cc(C(=O)Nc2cccc(C(F)(F)F)c2)no1,-14%,0%,-5%,-2%,?,15µM*
CCCCCn1cnc2sc(-c3ccccc3)cc2c1=O,?,0%,2.2µM*,2.5µM*,13%,6.7µM*
CCS(=O)(=O)N1CCC(C(=O)NCCC(C)C)CC1,nt,nt,nt,nt,nt,5%
Cc1cc(C(=O)COC(=O)c2ccccc2Br)c(C)n1CC1CCCO1 (stereo not given),nt,nt,-34%,-30%,?,0.11µM*
CCc1c(C)sc2nc3c(C(=O)N4CCOCC4)cc(C(=O)c4ccccc4O)cn3c(=O)c12,-15%,-1%,-15%,2%,-12%,-12%
CNc1sc(C(=O)c2ccccc2F)c(N)c1-c1nc2ccccc2s1,?,-3%,4.5µM*,4µM*,?,8.5µM*
Cc1ccc2nc(-c3ccc(NC(=O)CNC4CC4)cc3)sc2c1,2.2µM*,-1%,0.28µM*,0.63µM*,?,2.7µM*
COc1ccc(Cn2c(=O)n(Cc3ccco3)c(=O)c3oc4ccccc4c32)cc1,nt,nt,nt,nt,nt,-5%
CC1Sc2ccc(C(=O)Nc3ccc(S(=O)(=O)N(C)C)cc3)cc2NC1=O (stereo not given),nt,nt,-7%,-1%,-20%,-7%
